Among all 5,500 compounds or so, about 2,000 (36%) were called active. Not shown: some 18% with an inconclusive outcome. No stated cut-off is given here; in the data, active means normalized growth mostly below about 0.91 (no sharp cut-off); inconclusive means no clear call, values can overlap the other calls; inactive means mostly above about 0.92. This is one part of the list.
Assay: chemical genetic growth profiling, strain panel (AID 1159580);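 further: tested at 20 µM; growth read once vehicle control cultures reached saturation at 30 °C; 1 = growth at the plate median or of vehicle wells; lower values mean less growth of the strain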
Details: S. cerevisiae deletion strains, growth OD

Measured: normalized growth

C[C@@H](CN1CCC(Cc2ccccc2)CC1)[C@@H](O)c1ccc(O)cc1
inactive: locus YAL040C, strain CLN3, active compounds read low 1.07 | locus YCL061C, strain MRC1 (second series), active compounds read low 0.996 | locus YDR363W, strain ESC2, active compounds read low 1.01 | locus YER002W, strain NOP16, active compounds read low 1.01 | locus YGR078C, strain PAC10, active compounds read low 0.996 | locus YMR263W, strain SAP30, active compounds read low 1 | locus YMR307W, strain GAS1, active compounds read low 1.05 | locus YNL128W, strain TEP1, active compounds read low 1.03 | locus YNL175C, strain NOP13, active compounds read low 0.993 | locus YNL197C, strain WHI3, active compounds read low 0.999 | locus YNL224C, strain SQS1, active compounds read low 1.02 | locus YNL322C, strain KRE1, active compounds read low 0.979 | locus YOR083W, strain WHI5 (second series), active compounds read low 1 | locus YPL241C, strain CIN2, active compounds read low 0.99

From PubChem BioAssay AID1159580 (chemical genetic matrix, 2015)
